Source: the supplement of paper PMC6555819

Assays:
Assay in all cases: PBM binding z-score (relative to random genomic background probes); higher = stronger binding; sequences stand for … in GC…GCGATTGACAGCGTAGAATGAAGG
[1] = tested on: FXR:RXRa (NR concentration 270 nM, RXRa partner concentration 90 nM)
Method in brief: (§1)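 Binding z-scores take random background probes as their reference. They come from custom Agilent 4×180K protein-binding microarrays incubated 1 h with ligand-free nuclear receptor dimers, with antibodies against each partner (one per run) detecting binding. Scanned fluorescence was regression-normalized.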

[2] = tested on: LXRa:RXRa (NR concentration 270 nM, RXRa partner concentration 90 nM)
Method in brief: as §1

[3] = tested on: LXRa homodimer (NR concentration 270 nM)
Method in brief: as §1

[4] = tested on: LXRb:RXRa (NR concentration 270 nM, RXRa partner concentration 90 nM)
Method in brief: as §1

[5] = tested on: LXRb homodimer (NR concentration 270 nM)
Method in brief: as §1

[6] = tested on: PPARa:RXRa (NR concentration 270 nM, RXRa partner concentration 90 nM)
Method in brief: as §1

[7] = tested on: PPARg:RXRa (NR concentration 180 nM, RXRa partner concentration 90 nM)
Method in brief: as §1

[8] = tested on: PPARg:RXRa 270nM:90nM, anti-RXR (NR concentration 270 nM, RXRa partner concentration 90 nM)
Method in brief: as §1

[9] = tested on: PPARg:RXRa 30nM:10nM, anti-RXR (NR concentration 30 nM, RXRa partner concentration 10 nM)
Method in brief: as §1

[10] = tested on: PPARg:RXRa 90nM:30nM, anti-RXR (NR concentration 90 nM, RXRa partner concentration 30 nM)
Method in brief: as §1

[11] = tested on: PPARg:RXRa DBDmut IVT, anti-RXR (DBD mutation: RXRa K156A/R161A, NR concentration 270 nM, RXRa partner concentration 90 nM)
Method in brief: as §1

[12] = tested on: PPARg:RXRa IVT, anti-PPARg (NR concentration 270 nM, RXRa partner concentration 90 nM)
Method in brief: as §1

[13] = tested on: PPARg DBDmut:RXRa IVT, anti-PPARg (DBD mutation: PPARg1 K132A/R137A, NR concentration 270 nM, RXRa partner concentration 90 nM)
Method in brief: as §1

[14] = tested on: PPARg DBDmut IVT, anti-PPARg (DBD mutation: PPARg1 K132A/R137A, NR concentration 270 nM)
Method in brief: as §1

[15] = tested on: PPARg homodimer (NR concentration 180 nM)
Method in brief: as §1

[16] = tested on: PXR:RXRa (NR concentration 270 nM, RXRa partner concentration 90 nM)
Method in brief: as §1

[17] = tested on: PXR homodimer (NR concentration 270 nM)
Method in brief: as §1

[18] = tested on: RARa:RXR (NR concentration 270 nM, RXRa partner concentration 90 nM)
Method in brief: as §1

[19] = tested on: RARa homodimer (NR concentration 270 nM)
Method in brief: as §1

[20] = tested on: RARb:RXRa (NR concentration 270 nM, RXRa partner concentration 90 nM)
Method in brief: as §1

| Sequence | PBM binding z-score [1] | PBM binding z-score [2] | PBM binding z-score [3] | PBM binding z-score [4] | PBM binding z-score [5] | PBM binding z-score [6] | PBM binding z-score [7] | PBM binding z-score [8] | PBM binding z-score [9] | PBM binding z-score [10] | PBM binding z-score [11] | PBM binding z-score [12] | PBM binding z-score [13] | PBM binding z-score [14] | PBM binding z-score [15] | PBM binding z-score [16] | PBM binding z-score [17] | PBM binding z-score [18] | PBM binding z-score [19] | PBM binding z-score [20] |
| --- | --- | --- | --- | --- | --- | --- | --- | --- | --- | --- | --- | --- | --- | --- | --- | --- | --- | --- | --- | --- |
| CCTTACGGATCACTCCAGGTTATAGCATCGGAGT | 0.957 | 3.48 | 1.36 | 0.889 | 0.62 | 0.155 | 0.486 | -0.0175 | -0.194 | -0.283 | 0.299 | 0.0369 | 0.0149 | 0.787 | 1 | 0.823 | 0.761 | 0.748 | 1.26 | 0.105 |
| TCTATTAGTTGATTAGGGCAACCGTAACAGCGGA | 0.375 | 0.299 | 0.215 | 0.508 | 0.657 | 1.05 | 0.178 | 2.01 | 3.91 | 2.77 | 2.24 | 1.65 | 0.987 | 1.87 | 0.942 | 0.413 | 0.434 | 0.681 | 1.18 | 0.877 |
| TCATATCGGTAATACAGGTGAAAGTCGGCATCTA | 0.812 | 0.733 | 0.448 | 0.822 | 0.305 | 1.58 | 0.895 | 2.79 | 3.92 | 3.03 | 2.51 | 1.96 | 1.47 | 0.852 | 1.2 | 0.46 | 0.585 | 0.605 | 1.17 | 0.527 |
| GCTGCTAAGTCAGGTTGGTCAGCTAACGGGTACG | -0.434 | -0.657 | -0.43 | -0.836 | -0.829 | -0.794 | -0.46 | -0.678 | -0.924 | -0.942 | -0.0465 | -0.681 | -1.49 | -1.03 | -0.201 | -0.468 | -0.643 | -0.502 | -0.643 | -0.0361 |
| CCTACTTGGCCAAAGGTCATTGATTCCAATGCTC | 5.47 | 5.24 | 4.8 | 5.11 | 1.42 | 5.78 | 9.42 | 8.35 | 8.32 | 9.45 | 2.53 | 4.83 | 0.228 | 0.876 | 3.67 | 5.46 | 2.07 | 5.85 | 1.65 | 4.57 |
| CGTCCAAGGTCTGAGAGGTCAGTGAATGCCGAGT | 1.6 | 1.76 | 0.726 | 1.58 | -0.51 | 2.29 | -0.0569 | 0.729 | -0.614 | -0.154 | 0.28 | 0.77 | -0.424 | -1.57 | 1.81 | 2.94 | 1.65 | 2.79 | 0.0831 | 3.24 |
| GCTATTAGTTGAACGGGCAACCGAATGATTCTCG | -0.438 | -0.312 | -0.165 | -0.485 | -0.496 | -0.347 | 0.352 | 0.00975 | -0.295 | -0.0379 | 0.443 | -0.481 | -1.02 | -0.0789 | -0.518 | -0.435 | -0.664 | -0.533 | -0.461 | 0.14 |
